According to PubChem BioAssay (NCATS):
Several values for one entry are separate records, joined by “and”; a condition that tells them apart may be missing. Equal values may be shown once. Inconclusive results are not listed. Activity calls are given as the source filed them. Unless noted, calls come from the whole dose curve; as a rule, active = well fitted curve in the direction sought with a large enough effect; inconclusive = small, poorly fitted or top-dose-only effect, or another doubt; inactive = no such curve, though single readings can be large; an effect the other way counts as inactive or inconclusive.

Experiments:
[1] = qHTS assay for small molecule activators of the nuclear factor-kappa B (NF-kB) signaling pathway (AID 651749; active = well fitted activation curve with a large enough effect in the signal ratio; the % refers to the signal ratio; note: % of control where 0% means no effect); conditions: NF-kB-bla ME-180 cells, beta-lactamase FRET ratio, 16 h; active compounds read high
Outline: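 Beta-lactamase reporter expression, controlled by NF-kB response elements in ME-180 cells, was quantified fluorometrically via FRET disruption; cells at 2,000/well had been incubated with 23 nL test compound for 16 hr.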

[2] = qHTS assay for environmental chemicals that activate the Aryl hydrocarbon Receptor (AhR) signaling pathway (AID 651777); conditions: 1A2-DRE human hepatoma cells, luciferase, 24 h; activation: active compounds read high; note: % of control where 0% means no effect; nearly all actives have a fitted effect of over 15% in size
Outline: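 Measured luciferase activity, read 30 min after One-Glo addition at room temperature, from human hepatoma cells bearing a dioxin response element–CYP1A2 promoter reporter and exposed to compound for 24 hr at 37 C.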

[3] = biological target: Peroxisome proliferator-activated receptor alpha (Homo sapiens) (UniProt Q07869); assay: qHTS assay for small molecule agonists of the peroxisome proliferator-activated receptor alpha (PPARalpha) signaling pathway (AID 651778); conditions: PathHunter PPARalpha complementation, chemiluminescence, 6 h; active compounds read high; note: % of control where 0% means no effect
Outline: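 Cells plated at 2,000/well and held overnight at 37 C, 5% CO2, then compound added by pin tool for 6 hr; after PathHunter detection reagent and 60 min at room temperature, chemiluminescence from enzyme complementation was read.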

[4] = qHTS assay for small molecule agonists of the antioxidant response element (ARE) signaling pathway measured by Nrf2-dependant transcriptional activity (AID 720636; active = well fitted curve in the direction sought with a large enough effect in the repeat runs; an effect the other way counts as inactive or inconclusive; note: potency is the fitted concentration of half-maximal effect; for activation: % of control where 0% means no effect); conditions: ARE-luc HepG2, Nrf2 luciferase reporter, 16 h; series mostly up to 92.4 µM
Outline: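 In HepG2 cells engineered with an Nrf2-responsive luciferase gene, ARE induction was quantified as luminescence after 16 hr compound treatment at 37 C.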

[5] = qHTS assay for small molecule activators of the p53 signaling pathway (AID 651743; active = well fitted activation curve with a large enough effect in the signal ratio, not every such curve was filed as active; the % refers to the signal ratio; note: % of control where 0% means no effect); conditions: HCT-116 p53RE-bla, beta-lactamase FRET ratio, 16 h; activation: active compounds read high
Outline: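 Here HCT-116 cells with an integrated p53-responsive beta-lactamase gene were incubated with compounds (16 hours, 37 C) after a 5-hour plating period; beta-lactamase activity was detected as fluorescence intensity via B/G FRET substrate.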

[6] = qHTS assay for small molecule agonists of the antioxidant response element (ARE) signaling pathway (AID 651741; active = well fitted activation curve with a large enough effect in the signal ratio; the % refers to the signal ratio; note: potency is the fitted concentration of half-maximal effect; for activation: % of control where 0% means no effect); conditions: HepG2 ARE-bla reporter, beta-lactamase FRET ratio, 16 h; series mostly up to 96 µM
Outline: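 Beta-lactamase reporter expression driven by the antioxidant response element in HepG2 cells was detected by fluorescence with LiveBLAzer B/G FRET substrate (2 h, room temperature) following 16 h compound treatment at 37 C.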

[7] = qHTS assay for small molecule disruptors of the mitochondrial membrane potential - 1 hr assay (AID 651754; calls by dose curve; note: % is set by controls: 0 for no effect and ±100 for the full control effect; nearly all actives have a fitted effect of over 35% in size); conditions: series mostly up to 92.2 µM
Outline: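 In this qHTS format, a 1 hr compound treatment of HepG2 cells precedes Mito-MPS staining, and membrane potential is judged from aggregate (red) against monomer (green) fluorescence intensity.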

[8] = qHTS assay for small molecule disruptors of the mitochondrial membrane potential - 5 hr assay (AID 651755; calls by dose curve; note: % is set by controls: 0 for no effect and ±100 for the full control effect; nearly all actives have a fitted effect of over 40% in size); conditions: JC-1-type ratio dye; series mostly up to 92.2 µM
Outline: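 Seed HepG2 overnight, add compound, incubate 5 hr at 37C and 5% CO2, stain 30 min with Mito-MPS, then measure monomer (490/535 nm) and aggregate (540/590 nm) fluorescence.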

[9] = biological target: Tumor necrosis factor (Homo sapiens) (UniProt P01375); assay: qHTS assay to identify small molecules that stimulate Tumor Necrosis Factor-alpha (TNF-alpha) secretion (AID 651757; active = well fitted curve in the direction sought with a large enough effect in the signal ratio; the % refers to the signal ratio; note: potency is the fitted concentration of half-maximal effect); conditions: Human cells, HTRF 665/615 ratio; series mostly up to 92.2 µM
Outline: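 Using 3000 THP-1 cells per well, compounds and controls were applied for 17 hrs at 37 C. Detection followed with two labeled anti-TNF-alpha antibodies (cryptate donor, XL665 acceptor) for 3 hr at room temperature, measured by TR-FRET.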

[10] = biological target: Nuclear receptor ROR-gamma (Homo sapiens) (UniProt P51449); assay: qHTS assay for small molecule antagonists of the retinoid-related orphan receptor gamma (ROR-gamma) signaling pathway (AID 651802); conditions: ROR-gamma antagonist cell reporter assay; series mostly up to 92.2 µM; note: nearly all actives have a fitted effect of over 60% in size; note: potency is the fitted concentration of half-maximal effect
Outline: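 Doxycycline-induced reporter activity in engineered CHO cells (TET-inducible ROR, RORE-LUC) was measured by luminescence after 16hr compound exposure at 37C.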

[11] = qHTS assay for small molecule antagonists of the retinoid-related orphan receptor gamma (ROR-gamma) signaling pathway - cell viability counter screen (AID 720652; active = well fitted curve in the direction sought with a large enough effect in the repeat runs; an effect the other way counts as inactive or inconclusive;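 note: CHO reporter cells with doxycycline-induced ROR-gamma expression; compound exposure lasted 16 hr before ATP read; % is set by controls: 0 for no effect and ±100 for the full control effect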); conditions: RORgamma reporter cell line viability counter screen; series mostly up to 92.2 µM
Outline: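 ATP-based viability readout in the ROR-gamma reporter CHO cells after 16 hr compound exposure under doxycycline induction.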

[12] = qHTS assay to identify small molecules that stimulate interleukin-8 (IL-8) secretion (AID 651758; active = well fitted activation curve with a large enough effect in the signal ratio; the % refers to the signal ratio; note: potency is the fitted concentration of half-maximal effect; for activation: 0% is about no effect); conditions: HTRF ratio (665/615); series mostly up to 92.2 µM
Outline: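 Quantitative HTS in THP-1 monocytic cells at 2000 cells per well, with 16 hrs compound incubation at 37 C. IL-8 in the medium was then quantified by HTRF immunoassay, read after 1-3 hrs at room temperature.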

[13] = biological target: Tyrosine-protein kinase Yes (Homo sapiens) (UniProt P07947); assay: qHTS for small molecule inhibitors of Yes1 kinase: Primary Screen (AID 686947); conditions: Yes1 kinase biochemical qHTS inhibition; series mostly up to 76.9 µM;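 note: plate controls were DMSO with enzyme for no effect and no-enzyme DMSO wells for full effect; nearly all actives have a fitted effect of over 60% in size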
Outline: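 In this qHTS format, inhibition is expressed relative to DMSO controls with enzyme (maximum) and without enzyme (minimum). The 60 min room-temperature reaction uses 0.1 mM ATP, with ADP detected by luminescence.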

[14] = qHTS for small molecule inhibitors of Yes1 kinase: Counter Assay (AID 686950); conditions: series mostly up to 76.9 µM;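 note: no kinase present so only ADP-Glo detection of a fixed ADP amount is tested; luminescence from ADP-Glo reporting ADP in a fixed ATP and ADP mixture; 0% = DMSO wells with ATP plus ADP and -100% = ATP-only wells without ADP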
Outline: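 Measuring interference with ADP-Glo, the assay ran 60 min at room temperature on an ATP/ADP mix lacking enzyme. Values were normalized to ATP-plus-ADP (maximum) and ATP-only (minimum) DMSO controls.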

Peroxisome proliferator-activated receptor alpha (Homo sapiens), sequence (Q07869 whole entry, looked up): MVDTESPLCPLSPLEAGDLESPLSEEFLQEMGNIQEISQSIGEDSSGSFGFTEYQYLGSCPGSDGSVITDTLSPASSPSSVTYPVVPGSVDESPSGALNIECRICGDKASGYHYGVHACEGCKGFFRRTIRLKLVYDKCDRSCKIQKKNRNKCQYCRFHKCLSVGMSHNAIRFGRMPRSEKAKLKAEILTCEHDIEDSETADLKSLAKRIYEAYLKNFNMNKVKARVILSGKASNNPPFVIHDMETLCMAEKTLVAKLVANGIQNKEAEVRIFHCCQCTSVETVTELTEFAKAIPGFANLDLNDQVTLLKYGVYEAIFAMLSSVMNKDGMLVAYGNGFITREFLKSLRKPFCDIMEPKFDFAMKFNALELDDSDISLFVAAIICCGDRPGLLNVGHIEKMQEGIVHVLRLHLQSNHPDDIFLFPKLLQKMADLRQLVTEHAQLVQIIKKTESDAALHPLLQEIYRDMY
Tumor necrosis factor (Homo sapiens), sequence (P01375 whole entry, looked up): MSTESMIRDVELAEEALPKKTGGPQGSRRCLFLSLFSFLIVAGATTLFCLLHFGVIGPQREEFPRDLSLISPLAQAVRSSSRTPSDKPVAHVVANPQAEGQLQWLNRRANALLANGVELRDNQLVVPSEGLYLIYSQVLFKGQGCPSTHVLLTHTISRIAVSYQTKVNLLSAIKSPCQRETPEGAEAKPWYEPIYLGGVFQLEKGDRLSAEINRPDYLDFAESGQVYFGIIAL
Nuclear receptor ROR-gamma (Homo sapiens), sequence (P51449 whole entry, looked up): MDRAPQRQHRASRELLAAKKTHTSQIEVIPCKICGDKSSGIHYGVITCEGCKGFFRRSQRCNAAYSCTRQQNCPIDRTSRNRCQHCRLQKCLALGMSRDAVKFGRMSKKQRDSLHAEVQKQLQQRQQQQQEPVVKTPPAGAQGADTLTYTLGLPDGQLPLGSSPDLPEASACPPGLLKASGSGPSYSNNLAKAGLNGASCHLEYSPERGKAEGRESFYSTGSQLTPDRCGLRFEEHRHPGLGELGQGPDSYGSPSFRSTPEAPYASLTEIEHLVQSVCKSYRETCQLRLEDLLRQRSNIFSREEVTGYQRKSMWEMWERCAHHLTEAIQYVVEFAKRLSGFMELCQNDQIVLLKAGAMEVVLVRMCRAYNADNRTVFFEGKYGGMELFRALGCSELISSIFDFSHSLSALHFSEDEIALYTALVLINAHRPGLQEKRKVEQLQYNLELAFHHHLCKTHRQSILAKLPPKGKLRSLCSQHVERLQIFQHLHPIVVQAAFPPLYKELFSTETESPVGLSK
Tyrosine-protein kinase Yes (Homo sapiens), sequence (P07947 whole entry, looked up): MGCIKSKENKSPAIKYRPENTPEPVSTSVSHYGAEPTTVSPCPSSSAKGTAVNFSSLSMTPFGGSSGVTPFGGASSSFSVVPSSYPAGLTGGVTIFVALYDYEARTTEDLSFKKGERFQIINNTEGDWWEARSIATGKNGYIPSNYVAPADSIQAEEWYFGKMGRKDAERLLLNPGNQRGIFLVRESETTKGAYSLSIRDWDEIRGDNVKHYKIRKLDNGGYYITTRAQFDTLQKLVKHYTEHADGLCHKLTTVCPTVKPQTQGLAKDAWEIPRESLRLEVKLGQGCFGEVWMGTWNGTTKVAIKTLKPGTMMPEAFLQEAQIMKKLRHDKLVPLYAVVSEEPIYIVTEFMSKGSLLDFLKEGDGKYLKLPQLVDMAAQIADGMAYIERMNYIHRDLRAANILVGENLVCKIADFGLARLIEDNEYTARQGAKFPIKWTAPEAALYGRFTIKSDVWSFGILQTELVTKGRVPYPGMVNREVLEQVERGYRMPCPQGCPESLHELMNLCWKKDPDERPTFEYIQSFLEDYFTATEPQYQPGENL

OC[C@H]1O[C@@](CO)(O[C@H]2O[C@H](CO)[C@@H](O)[C@H](O)[C@H]2O)[C@@H](O)[C@@H]1O
inactive: activation [1] -1.26% | activation [2] 1.69% | max response [3] 0.569% | Potency [4]

CC(C)CCCCCCc1ccc(O)cc1
inactive: activation [5] 2.32% | activation [2] 0.323% | Potency [4]

CN(CCO)CC(O)Cn1cnc2c1c(=O)n(C)c(=O)n2C (centres undefined) (tested in a mixture with another compound)
inactive: Potency [6] | activation [1] 1.88% | activation [2] -0.921% | max response [3] -0.0909% | Potency [4]

CC/C=C\C/C=C\C/C=C\CCCCCCCC(=O)O
active: Potency [6] 42.2 µM
inactive: Potency [7] | Potency [8] | Potency [9] | activation [2] 0.211% | max response [3] 20% | Potency [10] | outcome [11]

Cc1ccc(S(=O)(=O)O)cc1C
inactive: activation [5] -1.09% | Potency [7] | Potency [8] | Potency [9] | Potency [12] | activation [2] -1.47% | max response [3] -6.39% | Potency [4] | outcome [11]

CO[C@H]1C[C@@H]2CC[C@@H](C)[C@@](O)(O2)C(=O)C(=O)N2CCCC[C@H]2C(=O)O[C@H]([C@H](C)C[C@@H]2CC[C@@H](OC(=O)C(C)(CO)CO)[C@H](OC)C2)CC(=O)[C@H](C)/C=C(\C)[C@@H](O)[C@@H](OC)C(=O)[C@H](C)C[C@H](C)/C=C/C=C/C=C/1C
inactive: outcome [13] | outcome [14]

NC(N)=O
inactive: activation [1] 1.05% | Potency [7] | Potency [8] | Potency [9] | max response [3] -1.08% | Potency [10] | Potency [4] | outcome [11]

NCCN
inactive: activation [5] 3.88% | activation [1] -0.458% | Potency [7] | Potency [8] | Potency [9] | activation [2] -1.15% | max response [3] -6.55% | Potency [10] | Potency [4] | outcome [11]

OCC(O)CO
inactive: activation [5] -2.04% and 0.703% | activation [1] 0.141% and 0.577% | Potency [7] | Potency [8] | Potency [9] | activation [2] -0.636% and 0.226% | max response [3] -3.36% and -0.557% | Potency [10] | Potency [4] | outcome [11]

N[C@@H](Cc1cc(I)c(Oc2ccc(O)c(I)c2)c(I)c1)C(=O)O
inactive: activation [5] 5% | max response [3] -3.23% | Potency [4]

OC[C@H]1O[C@@H]2O[C@H]3[C@H](O)[C@@H](O)[C@@H](O[C@H]4[C@H](O)[C@@H](O)[C@@H](O[C@H]5[C@H](O)[C@@H](O)[C@@H](O[C@H]6[C@H](O)[C@@H](O)[C@@H](O[C@H]7[C@H](O)[C@@H](O)[C@@H](O[C@H]1[C@H](O)[C@H]2O)O[C@@H]7CO)O[C@@H]6CO)O[C@@H]5CO)O[C@@H]4CO)O[C@@H]3CO
inactive: Potency [6] | Potency [7] | Potency [8] | Potency [9] | Potency [12] | activation [2] 1.89% and -0.569% | max response [3] -0.429% and -5.48% | Potency [10] | Potency [4] | outcome [11]

CCCCC
inactive: activation [5] 2.34% | activation [1] -0.668% | Potency [7] | Potency [8] | Potency [9] | max response [3] -0.71% | Potency [10] | Potency [4] | outcome [11]

O=P(O)(O)O
inactive: Potency [6] | activation [1] -0.144% | Potency [7] | Potency [8] | Potency [9] | activation [2] -1.09% | max response [3] -4.49% | Potency [10] | Potency [4] | outcome [11]

CCCCC(CC)COS(=O)(=O)O (centres undefined)
inactive: activation [1] -1.03% | activation [2] -1.44% | max response [3] -1.27% | Potency [4]

C[C@H]1O[C@@H](O[C@H]2[C@@H](O)C[C@H](O[C@H]3[C@@H](O)C[C@H](O[C@H]4CC[C@@]5(C)[C@H](CC[C@@H]6[C@@H]5C[C@@H](O)[C@]5(C)[C@@H](C7=CC(=O)OC7)CC[C@]65O)C4)O[C@@H]3C)O[C@@H]2C)C[C@H](O)[C@@H]1O
active: Potency [9] 0.376 µM | Potency [10] 9.44 µM
inactive: activation [1] -3.56% and -2.4% | activation [2] 2.26% and 1.31% | max response [3] 3.82% and -3.75% | Potency [4]

[O-][N+](=Nc1ccccc1)c1ccccc1
inactive: activation [5] 1.25% | activation [1] 0.0708% | Potency [7] | Potency [8] | Potency [9] | max response [3] 10.8% | outcome [11]

O=C(OCc1ccccc1)c1ccc(O)cc1
inactive: activation [5] -6.7% | activation [2] 0.611% | max response [3] -0.0988%

OCc1ccccc1
inactive: activation [1] 0.143% | Potency [7] | Potency [8] | Potency [9] | Potency [12] | activation [2] 0.173% | max response [3] 2.92% | Potency [10] | Potency [4] | outcome [11]

CO
inactive: activation [5] -0.522% | activation [1] -0.694% | Potency [9] | activation [2] -0.288% | max response [3] -6.03% | Potency [10] | Potency [4] | outcome [11]

C=C1C(CCl)(CCl)C2(Cl)C(Cl)C(Cl)C1(Cl)C2(Cl)Cl (centres undefined)
inactive: activation [1] 0.534% | activation [2] 1.11% | max response [3] 19%
active: Potency [6] 37.6 µM | Potency [12] 66.8 µM | Potency [4] 66.8 µM

O.O.O.O.O.O.O.O=S(=O)([O-])[O-].[Co+2]
inactive: Potency [7] | Potency [8] | activation [2] -0.475% | max response [3] -1.84% | Potency [4]

CC(C)O
inactive: activation [1] -0.863% | Potency [7] | Potency [8] | Potency [9] | Potency [12] | activation [2] 2.92% | max response [3] -0.168% | Potency [10] | Potency [4] | outcome [11]

C=CC(C)(O)CC/C=C(\C)CCC=C(C)C (centres undefined)
inactive: activation [5] -1.4% | activation [1] 0.695% | activation [2] 0.207% | max response [3] -0.214% | Potency [4]

CC(C)[C@@H]1CC[C@@H](C)C[C@H]1O
inactive: Potency [6] | activation [1] 0.809% | activation [2] -0.378% | max response [3] -1.09% | Potency [4]

C/C=C/C=C/C(=O)O
inactive: Potency [9] | Potency [12] | activation [2] 0.214% | max response [3] 0.184% | Potency [10] | Potency [4] | outcome [11]

CCOC(C)OCC
inactive: activation [1] 0.0884% | Potency [9] | activation [2] -0.455% | max response [3] -1.13% | Potency [10] | Potency [4] | outcome [11]
